# Compounds with a hit are over-represented: about 1.8% of the library has one in this group of screens.
# CCHF vOTU inh-1: blocks the CCHF virus ovarian tumor domain protease; CCHFV vOTU protease, Pep-AMC fluorescence; inhibition, % at 11.5 µM; hit rate 0.55% among 370,000; AID 651958; also: 0% = vehicle wells with enzyme and 100% = no enzyme wells
# PrPC TRFRET: cell surface PrPC inhibition, primary TR-FRET screen; P04156; TR-FRET read-out; inhibition, % at 13.8 µM; hit rate 0.43% among 370,000; in the data active = inhibition above about 24%; also: 0% = median of the test wells and 100% = reference compound wells
# MazEF act: MazEF (E. coli) toxin RNase activation | P0AE70 | FAM/BHQ RNA-DNA oligo cleavage fluorescence, 5 h | activation, % at 20 µM | hit rate 0.32% among 350,000 | AID 504720; in the data active = activation above about 50%
# Target sequence (P0AE70 whole entry, looked up): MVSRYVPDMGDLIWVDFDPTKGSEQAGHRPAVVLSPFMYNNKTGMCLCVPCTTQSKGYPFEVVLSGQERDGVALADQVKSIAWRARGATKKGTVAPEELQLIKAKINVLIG
# Vc quorum ag: induces V. cholerae light production without autoinducers; hit rate 0.16% among 350,000; AID 588436; V. cholerae BH1578 lux reporter, luminescence, 6 h; activation, % at 18.7 µM; in the data active = activation mostly above about 9.7%, no sharp cut-off
# Y pestis TopoI: blocks Yersinia pestis topoisomerase I activity | Y. pestis Topo-I cleavage product accumulation, plate reader | hit rate 0.064% among 360,000 | AID 504884 | activity, % at 10 µM; in the data active = activity above about 50%, passing the limit was not always enough
# DUSP3 inh: DUSP3 (human) phosphatase inhibition | P51452 | recombinant VHR phosphatase, pNPP absorbance | inhibition, % at 13.3 µM | hit rate 0.52% among 290,000 | AID 1654; in the data active = inhibition above about 50%
# Target sequence (P51452 whole entry, looked up): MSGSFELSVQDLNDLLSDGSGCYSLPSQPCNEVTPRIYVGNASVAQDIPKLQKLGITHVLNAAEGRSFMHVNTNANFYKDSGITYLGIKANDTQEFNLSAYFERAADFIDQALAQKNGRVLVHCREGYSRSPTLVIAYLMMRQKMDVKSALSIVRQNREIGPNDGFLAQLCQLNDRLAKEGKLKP
# CCHF vOTU inh-2: confirmation of CCHF virus vOTU protease inhibitors; shares compounds with CCHF vOTU inh-1; Recombinant CCHFV vOTU, Pep-AMC fluorescence; inhibition, % at 11.5 µM; hit rate 17% among 1,900; AID 686976
# Numbers without * were called inactive; i = inactive; . = no result given. Rule as the data show it, unless noted: active = inhibition above about 30%; inactive = the rest.
SMILES,CCHF vOTU inh-1,PrPC TRFRET,MazEF act,Vc quorum ag,Y pestis TopoI,DUSP3 inh,CCHF vOTU inh-2
Cc1ccc(Cl)cc1NC1=C/C(=N\S(=O)(=O)c2cccs2)c2ccccc2C1=O,96*,-1,-6,0,-11,17,95*
CCOC(=O)C1(Cc2ccccc2)CCN(Cc2ccnc3ccccc23)CC1,6,6,.,.,.,.,.
Cn1c(O)c(N=NC(=O)CNC(=O)c2ccccc2)c2cc(Br)ccc21,-3,-21,-4,0,22,43,.
Cc1ccc(-c2cc(-c3nnc(SCc4cccc5ccccc45)n3N)[nH]n2)cc1,14,-3,.,.,.,.,.
Cc1cc(SCCC(=O)O)nc2ccccc12,-1,8,0,i,-5,6,.
CC(C)C[C@H](NC(=O)c1nc[nH]c1C(=O)NCCCCCNC(=O)OC(C)(C)C)C(=O)OCc1ccccc1,30*,0,6,i,10,21,16
COc1ccc(C(O)c2nccc3cc(OC)c(OC)cc23)cc1OC (centres undefined),90*,10,2,-1,8,4,-10
Cc1nnc(N/N=C/c2cccc(OCc3ccc(Cl)c(Cl)c3)c2)n1N,103*,5,22,0,15,-4,-10
Cc1ccccc1SCC(=O)NNC(=O)c1ccccc1O,39*,2,1,0,-1,12,-12
O=C(C(=O)N1CCC(CNS(=O)(=O)c2cccc3ccccc23)CC1)c1cccs1,-1,-1,.,.,.,.,.
Cc1cc(/C=C(\C#N)C(=O)Nc2ccccc2F)c(C)[nH]1,33*,0,7,i,-5,22,-3
Cc1cc(Br)cn2c(Cc3ccccc3C(F)(F)F)c(-c3ccco3)nc12,30*,20,.,.,.,.,11
Cc1cc(C)nc(SCC(=O)N/N=C/c2cccn2-c2cccc(C(F)(F)F)c2)n1,30*,3,4,i,27,11,2
CCN(c1ccccc1)S(=O)(=O)c1ccc(C(=O)N(CCCN(C)C)c2nc3c(C)cccc3s2)cc1,12,-15,1,i,2,6,.
CC(=NNC(=S)Nc1cccc(Cl)c1)c1ccccn1,30*,5,7,.,9,.,16
COC(=O)C[C@H]1CC[C@@H]2[C@@H](COc3ccc(NC(=O)C4CCCCC4)cc3C(=O)N2C)O1,-6,-2,.,.,.,.,.
CCCCCCCCN1C(=O)[C@@H](CC(=O)NCc2ccc(C)o2)C[C@@]2(C(=O)OC)C1=C[C@H](C(C)C)O[C@@H]2C1CC1,30*,-2,.,.,.,.,27
Cc1cccc(NC(=S)N/N=C/c2ccc([N+](=O)[O-])s2)c1,35*,-23,9,i,-5,29,-1
O=C(NC1(O)C(=O)c2ccccc2C1=O)c1ccccc1,49*,4,-5,2,4,1,31*
Cc1ccc(CNC(=O)c2ccc(NC(=O)CCS(=O)(=O)c3cccs3)cc2)cc1,-12,1,-45,i,12,15,.
CC[C@H](CCCc1ccc(F)cc1)CN(Cc1ccc(OC)cc1)S(=O)(=O)c1ccc(C)cc1,4,1,.,.,.,.,.
COc1ccc(C2=CCN(C)C(=O)N2c2ccc([N+](=O)[O-])cc2)cc1,1,-6,.,.,.,.,.
CC1(OC(=O)C2CCCC2)C(=O)C=C2C=C(c3ccsc3)N(CCCCO)C=C2C1=O (centres undefined),30*,-16,-12,1,-1,22,34*
COC(=O)[C@]12C[C@H](CC(=O)N3CCN(C(=O)c4ccco4)CC3)C(=O)N(Cc3cccc4ccccc34)C1=C[C@H](C(C)(C)C)O[C@@H]2C,13,-2,.,.,.,.,.
CCOC(=O)c1cc2sc(C)cc2n1CC(=O)NCc1ccc(F)cc1,30*,0,-7,i,1,3,-17
SMILES,CCHF vOTU inh-1,PrPC TRFRET,MazEF act,Vc quorum ag,Y pestis TopoI,DUSP3 inh,CCHF vOTU inh-2
C=CCN=C1NC(c2cccc(Cl)c2)C(C(=O)OC)=C(C)N1Cc1cccc(C(F)(F)F)c1 (centres undefined),30*,-12,.,.,.,.,-5
CN1OC[C@@H]2CN(C(=O)C3CCCCC3)[C@H](c3ccc(N4CCCCC4)cc3)C[C@@H]21,-2,0,.,.,.,.,.
COC(=O)[C@]12C[C@H](CC(=O)NCc3cccc(C(F)(F)F)c3)C(=O)N(Cc3cccc4ccccc34)C1=C[C@H](C(C)C)O[C@@H]2C1CC1,21,-1,.,.,.,.,.
CCCCCCCCN1C(=O)[C@@H](CC(=O)N2CCN(C(=O)OCC)CC2)C[C@@]2(C(=O)OC)C1=C[C@H](C(C)C)O[C@@H]2C1CC1,33*,1,.,.,.,.,17
Nn1cnnc1N/N=C/c1ccc(Cl)cc1Cl,102*,-13,-1,1,3,-13,-17
COCc1cn(-c2cccc(-c3noc4c3C(=O)N(CC(=O)N3CCOCC3)CC4)c2)nn1,-3,4,.,.,.,.,.
